Laboratory results published in PubChem BioAssay (EPA / NIEHS).
Some structures have more than one record in an assay (separate samples or runs), and their calls can disagree. The source made the active and inactive calls. The calls were made as follows: active = hit-call score of the fitted dose curve at least 0.9, where 1 is the maximum; inactive = score below 0.9.

assay: BSK_3C_uPAR: BioMAP Diversity Plus: 3C Assay for Urokinase-type plasminogen activator receptor (uPAR) Biomarker Activity (AID 2282998); settings: BioMAP 3C HUVEC, uPAR biomarker ELISA; actives raise or lower the signal
Protocol: BSK_3C is a cell-based, multiplexed-readout assay that uses umbilical vein endothelium, a human vascular primary cell, with measurements taken at 24 hours after chemical dosing in a 96-well plate.BSK_3CAR is an assay component measured in the BSK_3C assay. It measures uPAR antibody related to regulation of gene expression using ELISA technology.Data from the assay component BSK_3CAR was analyzed into 1 assay endpoint. This assay endpoint, BSK_3CAR, was analyzed with bidirectional fitting relative to DMSO as the negative control and baseline of activity. Using a type of binding reporter, gain or loss-of-signal activity can be used to understand changes in the signaling as they relate to the gene PLAUR. Furthermore, this assay endpoint can be referred to as a primary readout, because this assay has produced multiple assay endpoints where this one serves a signaling function. To generalize the intended target to other relatable targets, this assay endpoint is annotated to the cytokine intended target family, where the subfamily is plasmogen activator.
The levels of cell surface (or secreted, indicated by the prefix "s") biomarker endpoints were measured by ELISA. Overt cytotoxicity to cells in confluent adherent cultures (all systems other than the BT system) was assessed by measuring total protein levels using sulforhodamine B (SRB) staining in parallel cultures at the time of biomarker measurements, indicated as SRB endpoints. For proliferation assays for adherent cell types, individual cell types are cultured at sub-confluence and relative cell numbers quantified by SRB staining at time points optimized for each system (48 h: 3C and CASM3C systems; 72 h: BT and HDF3CGF systems; 96 h: SAg system). SRB was performed by staining cells with 0.1% SRB after fixation with 10% TCA and reading wells at 560 nm.Viability and proliferation of PBMC (T cells) was quantified by Alamar Blue reduction for the SAg and BT systems. For PBMC viability (referred to as PBMC Cytotoxicity within the assay endpoint names), cells were plated (75,000/well in a 96-well plate) and then chemical samples added for 1 h before addition of activators, SEB and TSST-1 (20 ng/mL final concentration each). Cells were incubated for 90 h. Then, Alamar Blue (20 uL/well) (Invitrogen, Cat DAL1100) was added for 6 h, and the plates were read with a fluorescence microplate reader at 546/580 nm (excitation/emission). For PBMC proliferation, cells were plated and activated as above but incubated for only 16 h prior to addition of Alamar Blue. Plates were read after 6 h.

Row | SMILES | outcome | AC50
1 | CNC(=O)Oc1cccc2c1OC(C)(C)C2 | inactive | –
2 | O=C1CCCO1 | inactive | –
3 | CCNS(=O)(=O)C(F)(F)C(F)(F)C(F)(F)C(F)(F)C(F)(F)C(F)(F)C(F)(F)C(F)(F)F | inactive | 19.6 µM (active)
4 | CO[C@@H]1[C@H](OC(=O)NC(=O)CCl)CC[C@]2(CO2)[C@H]1[C@@]1(C)O[C@@H]1CC=C(C)C | inactive | –
5 | N#CC(Br)(Br)C(N)=O | inactive | –
6 | CC(C)COC(=O)c1ccccc1C(=O)OCC(C)C | inactive | –
7 | C=CCc1ccc2c(c1)OCO2 | inactive | –
8 | ClC1=C(Cl)C2(Cl)C3C(Cl)C=CC3C1(Cl)C2(Cl)Cl (stereo not given) | – | 29.3 µM (active)
9 | CCOC(=O)[C@]1(c2ccccc2)Oc2ccccc2[C@@H]1N | – | 20 µM (active)
10 | Nc1ccc(Cc2ccc(N)cc2)cc1 | inactive | –
11 | CS(=O)(=O)NC(=O)c1cc(Oc2ccc(C(F)(F)F)cc2Cl)ccc1[N+](=O)[O-] | – | 28.6 µM (active)
12 | CCOc1cccc(C2(N3CCN(c4ccccc4)CC3)CCC(C)CC2)c1 (stereo not given) | inactive | –
13 | CCC[CH2][Sn]([Cl])([CH2]CCC)[CH2]CCC | – | 0.148 µM (active)
14 | Clc1ccc(C(c2ccc(Cl)cc2)C(Cl)Cl)cc1 | – | 14.1 µM (active)
15 | CC(O)CCO (stereo not given) | inactive | –
16 | CCCCC(CC)COC(=O)c1ccc(C(=O)OCC(CC)CCCC)c(C(=O)OCC(CC)CCCC)c1 (stereo not given) | inactive | –
17 | Cc1cc(N=Nc2ccccc2C)ccc1N | – | 10.4 µM (active)
18 | O=C(O)C1C2CCC(O2)C1C(=O)O (stereo not given) | inactive | –
19 | Cc1cccc(N)c1N | inactive | –
20 | CC(C)(C)OOC(C)(C)CCC(C)(C)OOC(C)(C)C | inactive | –

Row | SMILES | outcome | AC50
21 | CC(C)(C)OOC(=O)c1ccccc1 | inactive | –
22 | Cn1cc(-c2ccccc2)c(=O)c(-c2cccc(C(F)(F)F)c2)c1 | inactive | –
23 | Cc1ccc([N+](=O)[O-])cc1 | inactive | –
24 | CC(C)(OOC(C)(C)c1ccccc1)c1ccccc1 | – | 33.7 µM (active)
25 | CCCCCCCCOC(=O)c1ccc(C(=O)OCCCCCCCC)c(C(=O)OCCCCCCCC)c1 | inactive | –
26 | CCCCCCCCn1sccc1=O | – | 15.3 µM (active)
27 | CCN(CC)CCO | inactive | –
28 | O=Cc1ccco1 | inactive | –
29 | C[C@]12C=CC3=C4CCC(=O)C=C4CC[C@H]3[C@@H]1CC[C@@H]2O | – | 7.23 µM (active)
30 | CCC(C)c1ccc(O)cc1 (stereo not given) | inactive | –
31 | c1ccc(NNc2ccccc2)cc1 | inactive | –
32 | CC(C)(C)C(O)(CCc1ccc(Cl)cc1)Cn1cncn1 (stereo not given) | inactive | –
33 | CN(C)C(=O)Nc1ccc(Cl)cc1 | inactive | –
34 | CN(C)c1ccc(C(=O)c2ccc(N(C)C)cc2)cc1 | – | 3.34 µM (active)
35 | C[N+](C)(C)CC1CO1 (stereo not given) | inactive | –
36 | COc1cc(C=O)cc2c1[C@H](COC(N)=O)[C@]1(OC(C)=O)ON2C[C@H]2[C@@H]1N2C(C)=O | – | 11.6 µM (active)
37 | c1ccc2c(c1)oc1ccccc12 | inactive | –
38 | [As]#[In] | inactive | –
39 | O=C(Oc1ccc(Br)cc1)N1CCN2CCC1CC2 | inactive | –
